Shown are actives, neighbours in structure and some others; about 8.2% of the full set was active somewhere.
ELG1 repair inh – inhibitors of ELG1-dependent DNA repair in HEK293T cells. Potency, µM (top dose mostly 46.1 µM), for the others: at the top dose activity change, negative = inhibition, usual class: inhibitors. HEK293T ELG1-luciferase reporter, luminescence, 16 h; DNA damage induced by 5-fluorouridine. 2.3% of 330,000 active; also: % is scaled to controls: 0 for no effect and ±100 for the full control effect; nearly all actives have a fitted effect of over 55% in size
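Quantitative HTS, concentration-response format. 2,000 cells/well co-treated with 5-fluorouridine and compound, 16 hr in 5% CO2 at 37 °C; ONE-Glo luminescence read after 30 min.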
KB-V1 MDR tox – KB-V1 MDR subline cytotoxicity. KB-V1 MDR cells viability, CellTiter-Glo, 72 h. Potency, µM (titrated, usually from 46.1 µM), hits mostly cytotoxic. 3.4% of 400,000 active. AID 1347076; also: % is scaled to controls: 0 for no effect and ±100 for the full control effect; nearly all actives have a fitted effect of over 60% in size
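Potencies derive from concentration-effect curves fitted to normalized luminescence (CellTiter-Glo) of KB-V1 cells treated for 72 h at 37 degrees C in phenol-red-free DMEM containing 10% FBS.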
MCF10A rerep – inducers of DNA re-replication in MCF 10A breast cells; 2.9% of 350,000 active; AID 624296; MCF 10A DNA re-replication, Hoechst nuclear intensity, 48 h; Potency, µM (series often up to 46.1 µM), for the others: at the highest dose activity, positive = re-replication, usual class: activators; also: % of control where 0% means no effect; nearly all actives have a fitted effect of over 50% in size
KB-3-1 tox – KB-3-1 parental cell cytotoxicity; KB-3-1 viability, CellTiter-Glo ATP luminescence, 72 h; Potency, µM (doses to about 46.1 µM), usual class: cytotoxic; 1.4% of 400,000 active; AID 1347075; also: % is scaled to controls: 0 for no effect and ±100 for the full control effect; nearly all actives have a fitted effect of over 60% in size
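KB-3-1 cells, DMEM (no phenol red) + 10% FBS; compound by pin transfer, 72 h, 37 °C. Readout: CellTiter-Glo luminescence after 10 min. Data normalized, curve-fitted.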
SW480 rereplic – DNA re-replication induction in SW480 cells | AID 624297 | 1.8% of 340,000 active | Potency, µM (highest dose often 46.1 µM), without a hit: top-dose re-replication activation, most hits filed as activators | SW480 DNA re-replication, Hoechst DNA content imaging, 48 h; also: % of control where 0% means no effect; nearly all actives have a fitted effect of over 55% in size
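Per well, 250 cells were exposed to pinned compound for 48 hr. Nuclear DNA was visualised with Hoechst (40 min, 37 C) and total object intensity recorded by fluorescence scanning.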
Starred values were filed as active, the others as inactive; i = inactive; ? = inconclusive; . = no result given; [ ] = another dose, or the depositor's remark. Calls follow the shape of the dose curve; as a rule, active = well fitted curve in the direction sought with a large enough effect; inconclusive = small, poorly fitted or top-dose-only effect, or another doubt; inactive = no such curve, though single readings can be large; an effect the other way counts as inactive or inconclusive. Potency is read from the fitted curve at half-maximal effect.

SMILES	ELG1 repair inh	KB-V1 MDR tox	MCF10A rerep	KB-3-1 tox	SW480 rereplic
C#CCN1C=C(C(=O)OCC)C(C)N(Cc2ccccc2I)S1(=O)=O (centres undefined)	?	i	23.1µM*	i	1.3µM*
CC1=CC(=O)C(C(C)C)=C/C1=N/OS(=O)(=O)c1ccccc1	?	20.6µM*	2.91µM*	?	0.731µM*
O=C(Nc1ccc(Cl)c(S(=O)(=O)N2CCOCC2)c1)C1CCC1	?	i	8.6%	i	?
O=C(NCc1ccco1)c1ccc2c(c1)N(Cc1ccccc1)C(=O)CS2	?	5.8µM*	-5.8%	i	2.2%
O=C(O)c1ccccc1NS(=O)(=O)c1cccc(NS(=O)(=O)c2cc(Br)ccc2Br)c1	9.8%	i	1.4%	i	-4.6%
COc1ccc(C(=O)Nc2ccc(S(=O)(=O)NC(C)(C)C)cc2)cc1[N+](=O)[O-]	?	?	0.13µM*	i	9.4%
CN1CCN(S(=O)(=O)c2ccc(NC(=O)c3ccccc3Cl)cc2)CC1	2.5%	i	-21.0%	i	1.7%
CCC(=O)N1CCN(c2ccc(NC(=O)COc3ccccc3Cl)cc2)CC1	18.4µM*	?	1.1%	?	-7.0%
Cc1cccc(OC(=O)CSc2nnc(-c3cccs3)o2)c1C	.	i	.	i	.
OC1Cc2ccccc2C1Nc1cccc(C(F)(F)F)c1 (centres undefined)	.	?	-0.7%	i	2.7%
O=C(/C=C/c1ccccc1O)c1ccco1	13.5%	?	14.6µM*	?	?
CCOC(=O)c1c(C)oc2nc(C)nc(N3CCN(c4ccc(C)cc4C)CC3)c12	.	i	.	i	.
O=C(c1ccc2c(c1)N(Cc1ccccc1)C(=O)CS2)N1CCOCC1	1.9%	14.6µM*	11.6%	i	-0.8%
C#CC(C)(CC)NC(=O)Cn1nnc(-c2ccc(OCc3ccccc3F)cc2)n1 (centres undefined)	.	i	.	i	.
O=C(C1CCN(S(=O)(=O)c2cccnc2)CC1)N1CCN(c2ccc(Cl)cc2)CC1	2.91µM*	6.51µM*	-3.0%	13µM*	-17.8%
CN(C)CC(=O)N1c2ccccc2CCc2ccc(NC(=O)c3ccc(N)cc3)cc21	?	i	-2.6%	i	-3.4%
CC[n+]1c(/C=C(\C)OC)sc2ccccc21	?	i	-4.4%	i	-2.6%
C[C@H]1CN([C@@H](C)CO)C(=O)CCCn2nncc2CO[C@H]1CN(C)C(=O)Cc1ccccc1	.	i	.	i	.
COC(=O)c1cc2oc(C)cc2n1CC(=O)Nc1ccc(C(C)C)cc1	.	i	.	i	.
COc1ccccc1N(Cc1ccccc1)S(=O)(=O)c1cccc(C(=O)Nc2cccc(C)n2)c1	?	i	19.8%	?	-11.1%
Cc1nc2ccc(S(=O)(=O)Nc3ccc(-c4nc5cccnc5s4)cc3)cc2s1	?	i	6.51µM*	i	14.3%
CC1CCC(NC(=O)c2cc(S(=O)(=O)N3CCCCC3)ccc2N2CCOCC2)CC1 (centres undefined)	-6.6%	i	3.3%	i	-3.1%
c1csc(-c2nn3c(Cn4nnc5ccccc54)nnc3s2)c1	13.9%	14.6µM*	-1.8%	?	-6.0%
CC(C)(C)C(=O)Cn1ncc(Br)c(Br)c1=O	?	i	5.8µM*	10.3µM*	7.31µM*
O=C(NC(=S)Nc1nc2c(s1)CCCC2)c1ccc(C(=O)c2ccccc2)cc1	?	4.11µM*	0.8%	23.1µM*	1.2%
SMILES	ELG1 repair inh	KB-V1 MDR tox	MCF10A rerep	KB-3-1 tox	SW480 rereplic
Cc1c(C(=O)N2CCN(Cc3ccc4c(c3)OCO4)CC2)sc2ncnc(N3CCN(c4ccccc4F)CC3)c12	6.51µM*	i	-4.0%	?	11.8%
CCCn1c(N)c(C(=O)COC(=O)c2c(C)noc2C)c(=O)n(C)c1=O	23.1µM*	i	3.8%	i	4.1%
Cc1cc(C)n(CCCNC(=O)C(C)(C)Oc2ccc(Cl)cc2)n1	10.3%	i	1.1%	i	-4.0%
O=C(c1ccc2c(c1)N(Cc1ccc(F)cc1)C(=O)c1ccccc1S2(=O)=O)N1CCC(Cc2ccccc2)CC1	.	i	.	i	.
CC(=O)c1ccc(NC(=O)Cn2nc(C(F)(F)F)c3c2CCCC3)cc1	.	i	.	i	.
Cc1ccc(C)c(NC(=O)COC(=O)c2ccc(S(=O)(=O)N3CCCC3)cc2)c1	.	?	.	i	.
Cc1c(-c2ccc(Br)cc2)nc2ccccn12	?	20.6µM*	?	i	-3.6%
COc1ccc(S(=O)(=O)N2CCOCC2)cc1NC(=O)c1ccc(Cl)cc1	4.9%	i	-39.3%	i	0.231µM*
Cc1ccc(NS(=O)(=O)c2cc3c(cc2Cl)CCC(=O)N3)cc1Cl	.	i	.	i	.
CCCN1CCN(c2cccc(Nc3nn4c(=O)c5ccccc5nc4s3)c2)CC1	.	i	.	?	.
CC(OC(=O)c1cc(Br)ccc1O)C(=O)Nc1ccc(S(=O)(=O)N2CCCC2)cc1 (centres undefined)	-20.7%	23.1µM*	?	?	?
Cc1ccc(CNC(=O)c2cc3c(=O)n4cccc(C)c4nc3n(CC3CCCO3)c2=N)cc1 (centres undefined)	-0.8%	.	.	.	.
COCC(=O)N/N=C\c1ccc(OC/C=C/c2ccccc2)c(OC)c1	?	11.6µM*	?	i	?
Clc1ccc(SCCCCn2ccnc2)cc1	4.2%	i	10.3µM*	i	4.1%
O=C(Nc1ccc(F)c(F)c1)c1cc(S(=O)(=O)N2CCN(c3ccccn3)CC2)ccc1F	16.4µM*	10.3µM*	4.3%	i	-1.3%
COc1ccc(-n2cnc(N)c2C(=O)c2cccc([N+](=O)[O-])c2)cc1	16.4µM*	i	?	?	?
CCc1cccc(NC(=O)Cn2nc3c4cc(F)ccc4n(Cc4cccc(C)c4)cc-3c2=O)c1	.	i	.	?	.
COc1ccccc1-c1cc(C(F)(F)F)nc(S(=O)(=O)CCCC(=O)Nc2cc(C)on2)n1	?	?	20.6µM*	?	16.4µM*
Cc1ccc(S(=O)(=O)Nc2ccccc2/C=N/c2nc3ccccc3n2C(C)C)cc1	?	i	20.6µM*	i	8.1%
CCN(CCC(=O)Nc1ccc(Br)c(C)c1)Cc1ccccc1	-1.2%	?	-0.9%	?	1.7%
CC(C)(OC(=O)c1cccs1)c1cc2ccccc2c(=O)o1	2.1%	i	-17.0%	i	-2.2%
Cc1ccc(C)c(CN2C(=O)c3ccccc3S(=O)c3ccc(C(=O)N4CCN(c5ccccn5)CC4)cc32)c1 (centres undefined)	?	?	?	10.3µM*	20.4%
